We go through 13 molecules from PubChem BioAssay (NCATS).

Inconclusive results are not listed. Values without a mark were called inactive. Active and inactive are the calls of the source. Unless noted, the call rests on the fitted dose curve; in most records, active means well fitted curve in the direction sought with a large enough effect; inconclusive means small, poorly fitted or top-dose-only effect, or another doubt; inactive means no such curve, though single readings can be large; an effect the other way counts as inactive or inconclusive.

A short description of assay [1]: Primary qHTS for inhibitors of La Crosse Virus (LACV) - induced cell death in SH-SY5Y cells (AID 1508616).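 Further: top concentration of the series differs between compounds; 0% = infected DMSO wells and 100% = uninfected DMSO wells; higher means more rescue of cells from virus-induced death.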 The gist of the method: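 Rescue of virus-induced death was read as ATPLite luminescence after 6 days at 37C, scaled between DMSO wells with LACV and without virus. Cells were SH-SY5Y, 6000/well, infected at 0.01 MOI after compound addition.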
Assay [2] concerns the target Calcium and integrin-binding protein 1 (Homo sapiens) (UniProt Q99828). The assay can be described thus: Validation qHTS for Identification of Calcium Integrin Binding protein 1 (CIB1) Competitor (AID 1508618). Further: on the % scale 0 is the no-effect control and ±100 the full control effect. In a few lines:
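Fluorescence polarization with 1 uM CIB1-GST and 100 nM FITC-alphaIIb peptide in HEPES pH 7.4, NaCl, 5 mM CaCl2, Tween20. Compounds at up to 114 uM final, preincubated with protein 15 min; read after 15 min more at RT.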

Assay [3] can be described thus: Primary qHTS for small molecule stabilizers of the endoplasmic reticulum resident proteome: Secreted ER Calcium Modulated Protein (SERCaMP) assay (AID 1508630). Further: potency means the concentration at half of the fitted maximal effect. In a few lines:
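The SH-SY5Y reporter protocol was run at 3 concentrations up to 38.3 uM (primary) or 11 concentrations (follow-up): 16 h compound, 100 nM thapsigargin for 4 h, then extracellular luciferase luminescence.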
(Quantitative high-throughput screening tests each substance at several concentrations.)

Another assay concerns the target Papain (Carica papaya) (UniProt P00784). Kind of assay: Primary qHTS assay for inhibitors of the protease papain (AID 1645873).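 Further: papain turnover of Z-FR-AMC read as the AMC fluorescence gain over 10 min; series mostly up to about 50 µM; on the % scale 0 is the no-effect control and ±100 the full control effect.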
The nature of assay [4]: Primary qHTS for inhibitors of nuclear receptor binding SET domain protein 2 (NSD2) in an isogenic RCH-ACV NSD2 p.E1099K mutant (9B) (AID 1645876). Further: nearly all actives have a fitted effect of over 70% in size. Further: potency means the concentration at half of the fitted maximal effect.
A short description of assay [5]: Primary qHTS for inhibitors of nuclear receptor binding SET domain protein 2 (NSD2) in an RCH-ACV wild type WT cells (2C) (AID 1645877). Further: nearly all actives have a fitted effect of over 70% in size. Further: potency means the concentration at half of the fitted maximal effect.
Assay [6] has as its target Calcium and integrin-binding protein 1 (Homo sapiens) (UniProt Q99828). Kind of assay: Primary qHTS for Identification of Calcium Integrin Binding Protein 1 (CIB1) Competitor (AID 1508620). Further: top concentration of the series differs between compounds; on the % scale 0 is the no-effect control and ±100 the full control effect. In a few lines: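 Fluorescence polarization competition: GST-tagged CIB1 (1 uM final) preincubated with compound 15 min at room temperature, then FITC-labelled alphaIIb peptide (100 nM final) added. After 15 min at room temperature, polarization read at Ex 480/Em 540.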

Assay [7] is described as follows: Confirmatory qHTS for small molecule stabilizers of the endoplasmic reticulum resident proteome: Secreted ER Calcium Modulated Protein (SERCaMP) assay (AID 1508628). Further: nearly all actives have a fitted effect of over 40% in size. Further: potency means the concentration at half of the fitted maximal effect. In a few lines:
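Reporter secretion upon ER calcium depletion (100 nM thapsigargin, 4 h, 37C) is measured as medium luminescence with coelenterazine, after 16 h compound pretreatment of SH-SY5Y-GLuc-SERCaMP cells; primary at three concentrations up to 38.3 uM, follow-up at 11 (up to 76.6 uM).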

Assay [8] deals with Cytochrome P450 2D6 (Homo sapiens) (UniProt P10635). Kind of assay: Cytochrome P450 family 2 subfamily D member 6 (CYP2D6) small molecule antagonists: luciferase biochemical (cell-free) qHTS assay (AID 1645840; active means well fitted curve in the direction sought with a large enough effect in the repeat runs; an effect the other way counts as inactive or inconclusive; further: nearly all actives have a fitted effect of over 55% in size; further: potency means the concentration at half of the fitted maximal effect). The gist of the method: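 P450-Glo CYP2D6 system: proluciferin substrate converted by enzyme to luciferin, read by luminescence proportional to activity. Enzyme-substrate mix with compound 10 min at room temperature, then NADPH regeneration 1 h before detection reagent.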

Assay [9] concerns the target Cytochrome P450 2C9 (Homo sapiens) (UniProt P11712). Kind of assay: Cytochrome P450 family 2 subfamily C member 9 (CYP2C9) small molecule antagonists: luciferase biochemical (cell-free) qHTS assay (AID 1645842; active means well fitted curve in the direction sought with a large enough effect in the repeat runs; an effect the other way counts as inactive or inconclusive; further: nearly all actives have a fitted effect of over 55% in size; further: potency means the concentration at half of the fitted maximal effect). In a few lines: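 P450-Glo CYP2C9 system: proluciferin substrate with enzyme in mix containing 0.4% BSA, 10 min at room temperature, then NADPH regeneration solution added and incubated 1 h at 37C. Detection reagent stopped reaction; luminescence read after 20 min as RLU.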

Assay [10] can be described thus: Cell Viability qHTS for small molecule stabilizers of the endoplasmic reticulum resident proteome (AID 1508629).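 Further: human SH-SY5Y neuroblastoma cells carrying the GLuc-SERCaMP reporter; compound exposure about 46 h in total before the viability read; on the % scale 0 is the no-effect control and ±100 the full control effect.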 The settings on record: cell viability counter-screen, 100 nM thapsigargin for final 4 h.
Assay [11] in a line: A High-Content qHTS Against Drug Library for the Identification of Small Molecules that Inhibit DYT1 Early Onset Primary Dystonia-Associated Cell Pathology (AID 1645839; calls by dose curve; further: series mostly up to about 46 µM). The gist of the method:
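Cells were seeded and left for 24 h, then dosed with compound alongside tetracycline induction of mutant EGFP-TorsinA. They were incubated for 48 h, fixed in 4% paraformaldehyde, permeabilized and imaged for mislocalization (%pathology) and cell count.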

In assay [12] the target is Cytochrome P450 3A4 (Homo sapiens) (UniProt P08684). Kind of assay: Cytochrome P450 family 3 subfamily A member 4 (CYP3A4) small molecule antagonists: luciferase qHTS assay (AID 1645841; active means well fitted curve in the direction sought with a large enough effect in the repeat runs; an effect the other way counts as inactive or inconclusive; further: nearly all actives have a fitted effect of over 45% in size). The gist of the method:
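P450-Glo CYP3A4 enzyme with proluciferin substrate preincubated 10 min with compound at room temperature, then NADPH regeneration 1 h. Luciferin detection reagent added for 20 min; luminescence recorded. Ketoconazole positive control.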

Chain of Cytochrome P450 2D6 (Homo sapiens) (P10635 whole entry, looked up): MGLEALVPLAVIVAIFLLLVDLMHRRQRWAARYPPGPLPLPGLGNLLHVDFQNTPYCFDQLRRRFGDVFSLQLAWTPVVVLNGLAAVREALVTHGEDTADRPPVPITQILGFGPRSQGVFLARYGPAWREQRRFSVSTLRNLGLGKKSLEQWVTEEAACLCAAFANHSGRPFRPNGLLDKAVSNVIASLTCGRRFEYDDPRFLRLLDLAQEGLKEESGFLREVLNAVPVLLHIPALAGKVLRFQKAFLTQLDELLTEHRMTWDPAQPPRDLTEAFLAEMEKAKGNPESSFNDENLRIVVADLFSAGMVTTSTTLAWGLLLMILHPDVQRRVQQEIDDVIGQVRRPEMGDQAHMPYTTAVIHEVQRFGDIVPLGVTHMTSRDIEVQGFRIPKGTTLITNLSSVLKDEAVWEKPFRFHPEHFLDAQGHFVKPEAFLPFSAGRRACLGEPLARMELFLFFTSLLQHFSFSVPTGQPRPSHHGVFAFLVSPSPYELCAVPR
Chain of Calcium and integrin-binding protein 1 (Homo sapiens) (Q99828 whole entry, looked up): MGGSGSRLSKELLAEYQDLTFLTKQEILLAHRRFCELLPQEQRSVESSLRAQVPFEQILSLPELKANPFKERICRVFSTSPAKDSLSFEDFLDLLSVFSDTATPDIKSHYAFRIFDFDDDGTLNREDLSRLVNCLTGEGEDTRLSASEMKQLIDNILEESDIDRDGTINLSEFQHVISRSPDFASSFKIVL
Chain of Cytochrome P450 2C9 (Homo sapiens) (P11712 whole entry, looked up): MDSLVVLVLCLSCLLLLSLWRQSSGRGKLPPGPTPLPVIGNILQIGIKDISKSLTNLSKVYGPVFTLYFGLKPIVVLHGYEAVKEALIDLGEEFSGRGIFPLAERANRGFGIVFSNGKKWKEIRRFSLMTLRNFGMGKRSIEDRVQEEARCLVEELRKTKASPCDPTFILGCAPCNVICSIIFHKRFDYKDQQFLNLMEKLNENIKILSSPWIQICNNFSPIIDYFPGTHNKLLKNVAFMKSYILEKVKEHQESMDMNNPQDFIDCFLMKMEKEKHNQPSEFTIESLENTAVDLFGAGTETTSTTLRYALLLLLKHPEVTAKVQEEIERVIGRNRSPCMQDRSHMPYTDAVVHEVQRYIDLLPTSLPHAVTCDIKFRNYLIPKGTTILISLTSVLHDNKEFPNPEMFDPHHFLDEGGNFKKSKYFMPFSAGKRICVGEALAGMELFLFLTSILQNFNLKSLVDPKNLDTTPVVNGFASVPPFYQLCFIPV
Chain of Papain (Carica papaya) (P00784 whole entry, looked up, the tested form may be a part): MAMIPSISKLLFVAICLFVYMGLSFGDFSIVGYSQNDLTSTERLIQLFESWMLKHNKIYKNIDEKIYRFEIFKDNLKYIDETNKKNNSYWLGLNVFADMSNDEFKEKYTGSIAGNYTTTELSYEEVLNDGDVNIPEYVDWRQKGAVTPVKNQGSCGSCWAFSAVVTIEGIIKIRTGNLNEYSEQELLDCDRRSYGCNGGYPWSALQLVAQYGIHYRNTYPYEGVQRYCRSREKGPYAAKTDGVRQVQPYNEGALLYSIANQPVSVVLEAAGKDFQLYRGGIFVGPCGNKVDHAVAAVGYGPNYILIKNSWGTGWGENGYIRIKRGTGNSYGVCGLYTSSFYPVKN
Chain of Cytochrome P450 3A4 (Homo sapiens) (P08684 whole entry, looked up): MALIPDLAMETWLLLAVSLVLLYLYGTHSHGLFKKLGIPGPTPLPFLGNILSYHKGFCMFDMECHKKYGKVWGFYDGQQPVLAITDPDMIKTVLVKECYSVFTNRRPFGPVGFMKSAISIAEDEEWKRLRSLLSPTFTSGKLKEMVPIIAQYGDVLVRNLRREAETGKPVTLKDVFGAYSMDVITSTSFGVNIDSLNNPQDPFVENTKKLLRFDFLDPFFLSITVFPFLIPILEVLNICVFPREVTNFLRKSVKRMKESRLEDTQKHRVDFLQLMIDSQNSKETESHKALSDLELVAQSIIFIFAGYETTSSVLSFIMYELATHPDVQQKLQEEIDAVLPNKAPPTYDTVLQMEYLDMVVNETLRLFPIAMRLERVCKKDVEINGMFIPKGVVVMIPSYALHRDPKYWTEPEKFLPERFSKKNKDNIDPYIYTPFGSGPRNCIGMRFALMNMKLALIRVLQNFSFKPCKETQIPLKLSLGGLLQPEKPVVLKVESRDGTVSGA

In the case of `CC[C@H](C)C(=O)O[C@H]1CCC=C2C=C[C@H](C)[C@H](CC[C@@H]3C[C@@H](O)CC(=O)O3)[C@H]21`, the Potency result (in [1]; with Papain (Carica papaya)) was “inactive” in each case. Further, the outcome in [2] was inactive. Besides, the Potency was 2 µM (active) in [3], 14.8 µM (active) in assay [4] and 14.8 µM (active) in assay [5].
With `O=C(O)c1cc2cc(Cc3cccnc3)ccc2o1`, the Potency result (in assay [1]; in [3]; in the assay with Papain (Carica papaya)) was “inactive” in each case. Further, in [2], the outcome was inactive.
Regarding `CC(C)COC(=O)c1ccc(N)cc1`, the Potency entry in [1] and in assay [6] was “inactive” throughout.
`CC(=O)Oc1ccc(C(=C2CCCCC2)c2ccc(OC(C)=O)cc2)cc1`: the Potency entry in [1], in assay [6], in assay [7], in [4] and in assay [5] was “inactive” throughout. Further, the Potency in assay [8] was 15.5 µM (active); in [9], 9.77 µM (active).
Take `CCCC1O[C@@H]2C[C@H]3[C@@H]4CCC5=CC(=O)C=C[C@]5(C)[C@H]4[C@@H](O)C[C@]3(C)[C@]2(C(=O)CO)O1` (some centres not stated): the Potency result (in assay [1]; in [3]; in the assay with Papain (Carica papaya)) was “inactive” in each case. Besides, the result in assay [2] was inactive. Besides, in assay [9], the Potency was 15.1 µM (active).
Consider `CN1CCCC(CC2c3ccccc3Sc3ccccc32)C1` (configuration not stated), for which the Potency result in assay [1], in [6] and in [9] was “inactive” each time. The Potency is 22.4 µM (active) in [7], 0.0692 µM (active) in assay [8] and 18.8 µM (active) in [5]. Moreover, the max response in assay [10] is -16.7%.
Regarding `CCN1CCN(c2cc3c(cc2F)c(=O)c(C(=O)O)cn3C2CC2)CC1`, the Potency entry in assay [1], in assay [6], in [7], in [11], in assay [8] and in [9] was “inactive” throughout. Further, the Potency entry in assay [4] and in assay [5] was “inactive” throughout. Further, in assay [10], the max response is 21.1%. Besides, the Potency in assay [3] was 1.12 µM (active).
On to `C[C@@H]1C(=O)NC2=Nc3cccc(Cl)c3CN21`, for which the Potency result (in assay [1]; with Papain (Carica papaya)) was “inactive” each time. Further, the result in [2] was inactive.
For the molecule `Clc1ccc2c(c1)CCc1cccnc1C2=C1CCNCC1`, the Potency entry in assay [1], in assay [6] and in assay [3] was “inactive” each time.
`Cc1c(C(C)C)c(=O)n(-c2ccccc2)n1C`: the Potency result in assay [1], in [6], in assay [3], in assay [11], in [8] and in assay [9] was “inactive” each time. Also, the Potency entry in [4] and in [5] was “inactive” throughout.
On to `CN(C/C=C/c1ccccc1)Cc1cccc2ccccc12`, for which the Potency result in assay [1], in assay [6], in [3] and in assay [11] was “inactive” throughout. In assay [8], the Potency was 0.347 µM (active). Moreover, the call in assay [12] was inactive.
On to `C[C@H](CCC(=O)O)[C@H]1CC[C@H]2[C@@H]3C(=O)C[C@@H]4CC(=O)CC[C@]4(C)[C@H]3CC(=O)[C@]12C`, for which the Potency entry in [1], in assay [6], in [3], in [11], in assay [8] and in [9] was “inactive” throughout. Further, the Potency result in [4] and in [5] was “inactive” in each case.
Take `COC(=O)CCc1ccc(OCC(O)CNC(C)C)cc1` (configuration not stated): the Potency entry in assay [1], in assay [6], in assay [3], in [11], in [8] and in assay [9] was “inactive” in each case. In addition, the Potency result in assay [4] and in [5] was “inactive” throughout.
